# In all, about 5,500 compounds went through this assay and about 2,000 (36%) were called active. Another 18% or so got no clear call; they are omitted. Some of the results follow. Unmarked numbers belong to inactive results. Rule as the data show it: active = normalized growth mostly below about 0.91 (no sharp cut-off); inconclusive = no clear call, values can overlap the other calls; inactive = mostly above about 0.92.
# Assay: chemical genetic growth profiling, strain panel (AID 1159580);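 also: tested at 20 µM; growth read once vehicle control cultures reached saturation at 30 °C; 1 = growth at the plate median or of vehicle wells; lower values mean less growth of the strain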
# Details: S. cerevisiae deletion strains, growth OD
# [1] = locus YAR019C, strain CDC15, hits give low values
# [2] = locus YBL105C, strain PKC1, hits give low values
# [3] = locus YBR135W, strain CKS1, hits give low values
# [4] = locus YBR136W, strain MEC1, hits give low values
# [5] = locus YBR160W, strain CDC28, hits give low values
# [6] = locus YDL017W, strain CDC7, hits give low values
# [7] = locus YDL028C, strain MPS1, hits give low values
# [8] = locus YDL101C, strain DUN1, hits give low values
# [9] = locus YDL108W, strain KIN28, hits give low values
# [10] = locus YDL132W, strain cdc53, hits give low values
# [11] = locus YDL214C, strain PRR2, hits give low values
# [12] = locus YDR052C, strain DBF4, hits give low values
# [13] = locus YDR054C, strain cdc34, hits give low values
# [14] = locus YDR226W, strain ADK1, hits give low values
# [15] = locus YDR477W, strain SNF1, hits give low values
# [16] = locus YER123W, strain YCK3, hits give low values
# [17] = locus YER133W, strain GLC7, hits give low values
# [18] = locus YFL009W, strain cdc4, hits give low values
# [19] = locus YFL029C, strain CAK1, hits give low values
# [20] = locus YFR003C, strain YPI1, hits give low values
# [21] = locus YFR019W, strain FAB1, hits give low values
# [22] = locus YFR028C, strain CDC14, hits give low values
# [23] = locus YGR040W, strain KSS1, hits give low values
# [24] = locus YGR052W, strain FMP48, hits give low values
# [25] = locus YGR092W, strain DBF2, hits give low values
# [26] = locus YHR030C, strain SLT2, hits give low values
# [27] = locus YHR079C, strain IRE1, hits give low values
# [28] = locus YHR082C, strain KSP1, hits give low values
# [29] = locus YHR205W, strain SCH9, hits give low values
# [30] = locus YIL147C, strain SLN1, hits give low values
# [31] = locus YJL095W, strain BCK1, hits give low values
# [32] = locus YJL128C, strain PBS2, hits give low values
# [33] = locus YJL157C, strain FAR1, hits give low values
# [34] = locus YJR016C, strain ILV3, hits give low values
# [35] = locus YJR066W, strain TOR1 (second series), hits give low values
# [36] = locus YJR066W, strain TOR1, hits give low values
# [37] = locus YKL048C, strain ELM1, hits give low values
# [38] = locus YKL067W, strain YNK1, hits give low values
# [39] = locus YKL101W, strain HSL1, hits give low values
# [40] = locus YKL193C, strain SDS22, hits give low values
# [41] = locus YKL203C, strain TOR2, hits give low values
# [42] = locus YLR113W, strain HOG1, hits give low values
# [43] = locus YLR133W, strain CKI1, hits give low values
# [44] = locus YLR403W, strain SFP1, hits give low values
# [45] = locus YML070W, strain DAK1, hits give low values
# [46] = locus YMR001C, strain CDC5, hits give low values
# [47] = locus YMR205C, strain PFK2 (second series), hits give low values
# [48] = locus YMR277W, strain FCP1, hits give low values
# [49] = locus YNL006W, strain LST8, hits give low values
# [50] = locus YNL020C, strain ARK1, hits give low values
# [51] = locus YNL161W, strain CBK1, hits give low values
# [52] = locus YNL183C, strain NPR1, hits give low values
# [53] = locus YNL207W, strain RIO2, hits give low values
# [54] = locus YNL222W, strain SSU72, hits give low values
# [55] = locus YNL307C, strain MCK1 (second series), hits give low values
# [56] = locus YOL078W, strain AVO1, hits give low values
# [57] = locus YOL136C, strain PFK27, hits give low values
# [58] = locus YOR061W, strain CKA2, hits give low values
# [59] = locus YOR119C, strain RIO1, hits give low values
# [60] = locus YOR231W, strain MKK1, hits give low values
# [61] = locus YOR329C, strain SCD5, hits give low values
# [62] = locus YPL031C, strain PHO85, hits give low values
# [63] = locus YPL153C, strain RAD53, hits give low values
# [64] = locus YPL209C, strain IPL1, hits give low values
# [65] = locus YPL256C, strain CLN2, hits give low values
# [66] = locus YPR025C, strain CCL1, hits give low values
# [67] = locus YPR106W, strain ISR1, hits give low values
# [68] = locus YPR111W, strain DBF20, hits give low values
# [69] = strain NNK1, hits give low values
# [70] = strain TSCII, hits give low values
smiles,measurement,setting,value
O=C(c1ccccc1)c1cc(Cl)ccc1NC(=S)Nc1ccc(F)cc1,normalized growth,[1],0.984
same,normalized growth,[2],0.992
same,normalized growth,[3],0.99
same,normalized growth,[4],0.987
same,normalized growth,[5],0.998
same,normalized growth,[6],0.996
same,normalized growth,[7],0.994
same,normalized growth,[8],0.996
same,normalized growth,[9],0.985
same,normalized growth,[10],0.992
same,normalized growth,[11],0.968
same,normalized growth,[12],0.994
same,normalized growth,[13],0.994
same,normalized growth,[14],0.993
same,normalized growth,[15],0.982
same,normalized growth,[16],0.95
same,normalized growth,[17],0.977
same,normalized growth,[18],0.986
same,normalized growth,[19],0.987
same,normalized growth,[20],0.988
same,normalized growth,[21],0.945
same,normalized growth,[22],0.991
same,normalized growth,[23],0.967
same,normalized growth,[24],1.02
same,normalized growth,[25],0.989
same,normalized growth,[26],0.97
same,normalized growth,[27],0.997
same,normalized growth,[28],1.12
same,normalized growth,[29],0.988
same,normalized growth,[30],0.994
same,normalized growth,[31],0.988
same,normalized growth,[32],0.947
same,normalized growth,[33],0.962
same,normalized growth,[34],0.988
same,normalized growth,[35],0.937
same,normalized growth,[36],1.05
same,normalized growth,[37],0.99
same,normalized growth,[38],0.968
same,normalized growth,[39],0.971
same,normalized growth,[40],0.991
same,normalized growth,[41],1
same,normalized growth,[42],0.858 (active)
same,normalized growth,[43],0.983
same,normalized growth,[44],0.974
same,normalized growth,[45],0.978
same,normalized growth,[46],0.995
same,normalized growth,[47],0.977
same,normalized growth,[48],0.976
same,normalized growth,[49],0.992
same,normalized growth,[50],0.983
same,normalized growth,[51],0.992
same,normalized growth,[52],1.02
same,normalized growth,[53],0.992
same,normalized growth,[54],0.987
same,normalized growth,[55],0.968
same,normalized growth,[56],0.999
same,normalized growth,[57],0.969
same,normalized growth,[58],0.973
same,normalized growth,[59],1.05
same,normalized growth,[60],0.994
same,normalized growth,[61],0.993
same,normalized growth,[62],0.969
same,normalized growth,[63],0.988
same,normalized growth,[64],0.993
same,normalized growth,[65],0.985
same,normalized growth,[66],0.99
same,normalized growth,[67],0.997
same,normalized growth,[68],0.963
same,normalized growth,[69],0.995
same,normalized growth,[70],0.991
CCOC(=O)/C(=N/Nc1c(Cl)cccc1Cl)c1csc(N)n1,normalized growth,[1],0.968
same,normalized growth,[2],0.982
same,normalized growth,[3],0.973
same,normalized growth,[4],0.972
same,normalized growth,[5],0.984
same,normalized growth,[6],0.98
same,normalized growth,[7],0.975
same,normalized growth,[8],0.986
same,normalized growth,[9],0.97
same,normalized growth,[10],0.971
same,normalized growth,[11],0.89
same,normalized growth,[12],0.973
same,normalized growth,[13],0.996
same,normalized growth,[14],0.973
same,normalized growth,[15],0.864
same,normalized growth,[16],0.906
same,normalized growth,[17],0.868
same,normalized growth,[18],0.959
same,normalized growth,[19],0.966
same,normalized growth,[20],0.97
same,normalized growth,[21],0.971
same,normalized growth,[22],0.968
same,normalized growth,[23],0.884
same,normalized growth,[24],0.933
same,normalized growth,[25],0.834
same,normalized growth,[26],0.69 (active)
same,normalized growth,[27],0.837
same,normalized growth,[28],0.973
same,normalized growth,[29],0.994
same,normalized growth,[30],0.968
same,normalized growth,[31],0.873
same,normalized growth,[32],0.995
same,normalized growth,[33],0.864
same,normalized growth,[34],0.976
same,normalized growth,[35],0.868
same,normalized growth,[36],0.906
same,normalized growth,[37],0.986
same,normalized growth,[38],0.892
same,normalized growth,[39],0.918
same,normalized growth,[40],0.976
same,normalized growth,[41],0.921
same,normalized growth,[42],0.801 (active)
same,normalized growth,[43],0.913
same,normalized growth,[44],0.864
same,normalized growth,[45],0.889
same,normalized growth,[46],0.976
same,normalized growth,[47],0.925
same,normalized growth,[48],0.975
same,normalized growth,[49],0.968
same,normalized growth,[50],0.904
same,normalized growth,[51],0.969
same,normalized growth,[52],0.91
same,normalized growth,[53],0.947
same,normalized growth,[54],0.969
same,normalized growth,[55],0.898
same,normalized growth,[56],0.978
same,normalized growth,[57],0.893
same,normalized growth,[58],0.906
same,normalized growth,[59],0.975
same,normalized growth,[60],0.864
same,normalized growth,[61],0.975
same,normalized growth,[62],0.852
same,normalized growth,[63],0.858
same,normalized growth,"locus YPL204W, strain HRR25, hits give low values",0.805
same,normalized growth,[64],0.973
same,normalized growth,[65],0.859 (active)
same,normalized growth,[66],0.976
same,normalized growth,[67],0.966
same,normalized growth,[68],0.947
same,normalized growth,[69],0.97
same,normalized growth,[70],0.963
